Measured values taken from the supplement of paper PMC12494721.
Where a name gives a salt, the structure may show the parent alone.

System: Escherichia coli IAI1
Experiment: fold change of Cadaverine concentration vs plate DMSO controls (fold change (ratio)); higher = more amine produced, active = hit call of the paper (significant change in both replicates, either direction)
Conditions: incubation time: 27 h, anaerobic, 37 °C;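 for the amine columns active = adjusted P below 0.05 in both replicates with a change the same way and a mean fold change under 0.8 or over 1.25; inactive = the rest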
Outline: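 Amine values are fold changes relative to DMSO-only wells on the same plate. They derive from 27 h, 37 °C anaerobic mGAM cultures of four gut bacterial strains in 80 µL wells, dosed at 20 µM final, or 50 µM final for sweeteners. Extraction of the whole culture, LC–triple-quadrupole MS in dynamic MRM mode, external calibration curves and within-batch drift correction were used, with 2 biological replicates averaged.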

Fold change of Cadaverine concentration, inactive:
CC(=O)Nc1ccc(O)cc1 [Acetaminophen] (20 µM) 0.976, CC(C)(C)CC(C)(C)c1ccc(OCCOCC[N+](C)(C)Cc2ccccc2)cc1 [Benzethonium chloride] (20 µM) 1.02, C[C@H]1[C@H](NC(=O)/C(=N\OC(C)(C)C(=O)O)c2csc(N)n2)C(=O)N1S(=O)(=O)O [Aztreonam] (20 µM) 1.03, Nc1ccn([C@@H]2CS[C@H](CO)O2)c(=O)n1 [Lamivudine] (20 µM) 1.02, CN(C)CCCN1c2ccccc2CCc2ccccc21 [Imipramine hydrochloride] (20 µM) 0.976, Clc1ccccc1CN1CCc2sccc2C1 [Ticlopidine hydrochloride] (20 µM) 0.934, COc1ccc(CCN(C)CCCC(C#N)(c2ccc(OC)c(OC)c2)C(C)C)cc1OC (centres undefined) [Verapamil hydrochloride] (20 µM) 0.978, Cc1cnc(NC(=O)C2=C(O)c3ccccc3S(=O)(=O)N2C)s1 [Meloxicam] (20 µM) 0.959, C=C[C@H]1CN2CC[C@H]1C[C@@H]2[C@@H](O)c1ccnc2ccc(OC)cc12 [Quinidine hydrochloride monohydrate] (20 µM) 0.921, C[C@H](CS)C(=O)N1CCC[C@H]1C(=O)O [Captopril] (20 µM) 1.01, CC(C)Cc1ccc([C@H](C)C(=O)O)cc1 [(S,+) Ibuprofen] (20 µM) 1.06, O=C(O)CCNC(=O)c1ccccc1 [Betamipron] (20 µM) 1.06, CCc1c2c(nc3ccc(OC(=O)N4CCC(N5CCCCC5)CC4)cc13)-c1cc3c(c(=O)n1C2)COC(=O)[C@]3(O)CC [Irinotecan hydrochloride trihydrate] (20 µM) 0.994, Nc1nc2c(ncn2COCCO)c(=O)[nH]1 [Acyclovir] (20 µM) 1, CCN(CC)CCNC(=O)c1ccc(N)cc1 [Procainamide hydrochloride] (20 µM) 1.01, O=C1C(=O)c2ccccc2C(O)=C1C1CCC(c2ccc(Cl)cc2)CC1 (centres undefined) [Atovaquone] (20 µM) 0.989, CC[C@]12CCCN3CCc4c(n(c5ccccc45)[C@@](O)(C(=O)OC)C1)[C@@H]32 [Vincamine] (20 µM) 1.02, Cc1noc(NS(=O)(=O)c2ccc(N)cc2)c1C [Sulfisoxazole] (20 µM) 1.04, Cc1ccc(NC(=O)c2ccc(CN3CCN(C)CC3)cc2)cc1Nc1nccc(-c2cccnc2)n1 [Imatinib] (20 µM) 0.95, COc1cc2nc(N3CCN(C(=O)c4ccco4)CC3)nc(N)c2cc1OC [Prazosin hydrochloride] (20 µM) 0.968, CCOC(=O)C1=C(COCCN)NC(C)=C(C(=O)OC)C1c1ccccc1Cl (centres undefined) [Amlodipine] (20 µM) 1.1, CN1[C@@H]2CC[C@H]1CC(OC(=O)C(O)c1ccccc1)C2 (mixture of isomers) [(R,S) Homatropine hydrobromide] (20 µM) 1.02, CO/N=C(\C(=O)N[C@@H]1C(=O)N2C(C(=O)O)=C(C[N+]3(C)CCCC3)CS[C@H]12)c1csc(N)n1 [Cefepime hydrochloride] (20 µM) 0.884, CN(CCOc1ccc(NS(C)(=O)=O)cc1)CCc1ccc(NS(C)(=O)=O)cc1 [Dofetilide] (20 µM) 1.05, O=C1C(CC[S+]([O-])c2ccccc2)C(=O)N(c2ccccc2)N1c1ccccc1 (centres undefined) [Sulfinpyrazone] (20 µM) 0.991, CCC(C)C(C(=O)OCC[N+](C)(CC)CC)c1ccccc1 (centres undefined) [Valethamate bromide] (20 µM) 1.03, CCOC(=O)C1=C(C)NC(C)=C(C(=O)OC)C1c1cccc(Cl)c1Cl (centres undefined) [Felodipine] (20 µM) 0.893, NC(=O)c1cc[n+](CC2=C(C(=O)O)N3C(=O)[C@@H](NC(=O)C(c4ccccc4)S(=O)(=O)[O-])[C@H]3SC2)cc1 (some centres undefined) [Cefsulodin Sodium Salt Hydrate] (20 µM) 1.1, CO[C@@]1(NC(=O)CSCC#N)C(=O)N2C(C(=O)O)=C(CSc3nnnn3C)CS[C@@H]21 [Cefmetazole sodium salt] (20 µM) 0.941, CCN1CCN(C(=O)N[C@@H](C(=O)N[C@@H]2C(=O)N3C(C(=O)O)=C(CSc4nnnn4C)CS[C@H]23)c2ccc(O)cc2)C(=O)C1=O [Cefoperazone dihydrate] (20 µM) 1.36, CC/C(=C(\c1ccccc1)c1ccc(OCCN(C)C)cc1)c1ccccc1 [Tamoxifen citrate] (20 µM) 1.05, C#C[C@]1(O)CC[C@H]2[C@@H]3CCC4=CCCC[C@@H]4[C@H]3CC[C@@]21C [Lynestrenol] (20 µM) 0.997

Fold change of Cadaverine concentration, active:
Cc1nnc(SCC2=C(C(=O)O)N3C(=O)[C@@H](NC(=O)Cn4cnnn4)[C@H]3SC2)s1 [Cefazolin sodium salt] (20 µM) 0.613, Nc1ncn(C2OC(CO)C(O)C2O)c(=O)n1 (centres undefined) [Azacytidine-5] (20 µM) 1.72, O=C(O)c1cn(C2CC2)c2cc(N3CCNCC3)c(F)cc2c1=O [Ciprofloxacin hydrochloride monohydrate] (20 µM) 0.176, COc1cc(Cc2cnc(N)nc2N)cc(OC)c1OC [Trimethoprim] (20 µM) 1.78, CCn1cc(C(=O)O)c(=O)c2cc(F)c(N3CCN(C)CC3)cc21 [Pefloxacin] (20 µM) 0.204, COc1c(N2C[C@@H]3CCCN[C@@H]3C2)c(F)cc2c(=O)c(C(=O)O)cn(C3CC3)c12 [Moxifloxacin] (20 µM) 0.236, C[C@H]1COc2c(N3CCN(C)CC3)c(F)cc3c(=O)c(C(=O)O)cn1c23 [Levofloxacin] (20 µM) 0.226
